# Shown are actives, neighbours in structure and some others; about 3.6% of the full set was active somewhere.
# VDR inhibitor = vitamin D3 receptor (human) inhibition; Potency, µM, without a hit: max response, negative = inhibition, usual class: inhibitors; actives 0.93% (n = 400,000); AID 504847; VDR-SRC2-3 peptide fluorescence polarization, 2 h; note: potency is the fitted concentration of half-maximal effect; % is set by controls: 0 for no effect and ±100 for the full control effect
#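 Reagent solutions, kept cold and dark, are dispensed first; compounds are then pinned in at 23 nl, plates briefly spun, and incubated 2 h at ambient temperature. Inhibition of VDR–SRC2-3 peptide binding is read by fluorescence polarization.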
# Rango release inh = prevents RanGTP from dissociating the Rango-importin beta complex; O95149+P62826; AID 540253; actives 0.071% (n = 340,000); Potency, µM (doses to about 46.1 µM), for inactives: at the top dose activity change, negative = inhibition; Biochemical FRET Rango-importin beta, RanGTP-induced dissociation; calls by dose curve; note: potency is the fitted concentration of half-maximal effect; % of control where 0% means no effect; nearly all actives have a fitted effect of over 45% in size
#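 Rango/importin beta premix (0.1/0.25 uM final), PBS + 1 mM DTT + 0.02% Tween-20 + 0.1% BSA; cpd 5 min RT; FRET pre-read; + RanGTP-RCC1 (0.6 uM Ran, 2 mM GTP, 0.2 uM RCC1); 45 min RT; FRET post-read, ex 430, em 486/530 nm.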
# PLK1 PBD block = inhibitors of human PLK1 polo-box domain binding | P53350 | Plk1 PBD binding of FITC phosphopeptide, fluorescence polarization | Potency, µM, for the others: max response, negative = inhibition, most hits filed as inhibitors | actives 2.8% (n = 360,000) | AID 720504; note: potency is the fitted concentration of half-maximal effect; series mostly up to about 57 µM; % is set by controls: 0 for no effect and ±100 for the full control effect; nearly all actives have a fitted effect of over 65% in size
# PI5P4Ka inh = inhibitors of human PI5P4K alpha; PI5P4Kalpha enzyme, ADP-Glo luminescence, 60 min; hits give low values; max response, %; actives 1.2% (n = 330,000); AID 652105; active = max response of -50% or lower; inconclusive = between -30% and -50%; inactive = -30% or higher; note: value at the top dose of about 77 µM; % is set by controls: 0 for no effect and ±100 for the full control effect
#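 Human PI5P4Kalpha with substrate in 0.038 M HEPES pH 7.4, 0.28 mM EGTA, 0.1% CHAPS, 5% DMSO; reaction started with 5 microM ATP (final), 60 min at room temperature. ADP formed read by ADP-Glo luminescence.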
# Rango complex inh = Rango-importin beta binding inhibition | Q14974 | Rango CFP/YFP FRET sensor + importin beta, 45 min | Potency, µM (doses to about 92.2 µM), for inactives: top-dose inhibition of complex formation | actives 0.031% (n = 340,000); calls by dose curve;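 note: potency is the fitted concentration of half-maximal effect; 0% = DMSO wells and 100% = buffer wells lacking importin beta; nearly all actives have a fitted effect of over 15% in size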
# Target sequence (Q14974 whole entry, looked up): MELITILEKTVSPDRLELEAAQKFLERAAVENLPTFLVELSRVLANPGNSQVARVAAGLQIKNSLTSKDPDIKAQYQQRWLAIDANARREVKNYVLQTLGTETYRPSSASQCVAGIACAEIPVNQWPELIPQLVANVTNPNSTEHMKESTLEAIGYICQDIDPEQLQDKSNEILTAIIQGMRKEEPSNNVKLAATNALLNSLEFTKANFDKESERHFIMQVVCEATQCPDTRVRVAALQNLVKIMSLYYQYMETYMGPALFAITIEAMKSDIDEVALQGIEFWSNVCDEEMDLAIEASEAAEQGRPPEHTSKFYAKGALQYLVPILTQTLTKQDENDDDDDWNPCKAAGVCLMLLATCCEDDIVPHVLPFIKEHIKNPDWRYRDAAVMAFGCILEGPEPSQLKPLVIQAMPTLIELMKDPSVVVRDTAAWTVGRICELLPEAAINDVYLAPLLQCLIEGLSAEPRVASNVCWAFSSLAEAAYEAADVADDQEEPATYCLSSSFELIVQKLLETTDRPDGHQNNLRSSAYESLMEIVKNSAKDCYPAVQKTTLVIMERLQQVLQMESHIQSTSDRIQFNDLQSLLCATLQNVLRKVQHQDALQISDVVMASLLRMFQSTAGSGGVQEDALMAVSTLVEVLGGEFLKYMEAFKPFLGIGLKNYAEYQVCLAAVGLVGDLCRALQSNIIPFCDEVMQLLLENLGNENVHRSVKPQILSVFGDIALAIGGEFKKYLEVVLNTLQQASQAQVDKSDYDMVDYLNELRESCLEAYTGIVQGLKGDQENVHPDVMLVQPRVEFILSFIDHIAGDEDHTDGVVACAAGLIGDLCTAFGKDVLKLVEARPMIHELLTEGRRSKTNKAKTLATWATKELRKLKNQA
#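 Inhibition scored from the CFP 486 nm/YFP 530 nm FRET ratio 45 min after adding 0.125 microM importin beta to 50 nM Rango biosensor preincubated 5 min with compound (room temperature, PBS with DTT, Tween-20, BSA). No-importin wells as positive control.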
# GCN5L2 inh-1 = inhibitors of human GCN5L2 histone acetyltransferase. Q92830. Potency, µM (highest dose often 58.9 µM), for the others: top-dose activity change, negative = inhibition, hits mostly inhibitors. GCN5L2 HAT assay, ThioGlo1 CoA-SH fluorescence. AID 504327. actives 0.21% (n = 390,000); note: potency is the fitted concentration of half-maximal effect; % is set by controls: 0 for no effect and ±100 for the full control effect
#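 Titration-based screen in which CoA formation is detected via maleimide probe ThioGlo1 (50uM) turning fluorescent on thiol reaction; substrates H3(1-25) 75uM and acetyl-CoA 70uM, GCN5L2 20nM, 20 min incubation at room temperature.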
# GCN5L2 inh-2 = confirmation of human GCN5L2 histone acetyltransferase inhibitors. shares compounds with GCN5L2 inh-1. GCN5L2 HAT, ThioGlo1 CoA fluorescence, 20 min. Potency, µM, hits mostly inhibitors. actives 70% (n = 140). AID 588347
# Active calls of the source: *; ? = inconclusive; nt = no result shown; [ ] = another dose, or the depositor's remark. Unless noted, calls come from the whole dose curve; as a rule, active = well fitted curve in the direction sought with a large enough effect; inconclusive = small, poorly fitted or top-dose-only effect, or another doubt; inactive = no such curve, though single readings can be large; an effect the other way counts as inactive or inconclusive.
SMILES,VDR inhibitor,Rango release inh,PLK1 PBD block,PI5P4Ka inh,Rango complex inh,GCN5L2 inh-1,GCN5L2 inh-2
CCCCN(C)C(=O)CN1C(=O)CCn2nc(-c3cn(C)c4ccccc34)cc21,20.9%,nt,nt,nt,nt,-2.5%,nt
O=C(O)CSc1cc(C(=O)c2ccccc2O)cn2c(=O)c3c(-c4ccccc4)csc3nc12,-16.9%,?,?,-53.3*,?,25.1µM*,25.7*
CC(=O)C1=C(c2ccc(Br)cc2)N(C(C)=O)n2c(nnc2C2CCCCC2)S1,0.2%,nt,nt,nt,nt,-2.9%,nt
COc1cccc(CCNc2ncnc3c2nnn3C)c1,8.1%,nt,nt,nt,nt,-4.6%,nt
C=CCc1cccc2cc(C(=O)Nc3ccccc3C(=O)O)c(=O)oc12,3.4%,0.3%,11.9µM*,-60.7*,0.2%,?,?
Cc1cccc(C(=O)Nc2ccc3nc(SCC(=O)N4CCCC4)sc3c2)c1,1.7%,nt,nt,nt,nt,-19.7%,nt
O=C(O)c1cc(-c2ccc(-c3ccc(F)cc3)o2)nc2ccccc12,?,?,15µM*,?,?,?,20.4*
COc1ccc(-c2nn(-c3ccccc3)cc2/C=N/NC(=O)c2ccc(Br)o2)cc1,-6.5%,-0.3%,?,5.1,0.4%,25.1µM*,9.13*
Cc1ccc2nc(-c3cccc(NC(=O)CSc4ccc(Cl)cc4)c3)oc2c1,1.4%,nt,nt,nt,nt,0.6%,nt
COc1cccc(CNC(=O)C2=C(C)C(=O)OC23CCN(C(C)=O)CC3)c1OC,-2.6%,nt,nt,nt,nt,0.5%,nt
COc1ccc2cc(-c3cc(C(=O)O)c4ccccc4n3)ccc2c1,-3.3%,-5.2%,-3.0%,-18.2,-4.3%,?,?
CCc1ccc(S(=O)(=O)/N=C2/C=C(Sc3ncn[nH]3)C(=O)c3ccccc32)cc1,25.1µM*,4.0%,1.5µM*,-94.3*,-1.0%,31.6µM*,4.57*
O=C1CCC(=O)N1c1ccc(-c2nc3sc4c(c3c(=O)o2)CCC4)cc1,11.1%,-1.5%,-21.8%,0.7,-6.5%,-2.7%,nt
CCN(C(=O)c1cc2c(=O)n(CC)c3ccccc3c2s1)c1cccc(C(F)(F)F)c1,-12.0%,nt,nt,nt,nt,-3.4%,nt
Clc1cccc(N/N=C/c2ccncc2)c1,7.6%,16.3%,-14.0%,9.4,-3.3%,-1.5%,nt
CCN1C(=O)[C@H]2[C@@H](c3ccc(C)cc3)N3C(=O)N(c4ccc(C)cc4)C(=O)[C@@]3(C)[C@H]2C1=O,-12.6%,-1.0%,-4.3%,3.1,4.9%,-4.6%,nt
CCN(CC)c1ccc2cc(NC(=O)CCC(=O)O)c(=O)oc2c1,-14.1%,?,?,nt,?,20µM*,32.4*
Nc1ccc2nn(-c3cccc4ccccc34)nc2c1,-14.6%,?,-14.4%,4.2,?,?,22.9*
CCNc1ncc2nc(CCc3ccccc3)c(=O)n(CCOC)c2n1,-0.8%,nt,nt,nt,nt,?,nt
CC(C)(C)c1ccc(OCC(=O)Nc2ccc(C(=O)Nc3ccccc3C(=O)O)cc2)cc1,?,12.5%,?,?,6.5%,31.6µM*,22.9*
Nc1nc(N)c2cc(Sc3ccc(Cl)cc3)ccc2n1,nt,nt,-5.0%,-15.2,nt,nt,nt
CCOC(=O)c1cc(S(=O)(=O)N2CCN(c3ccc(F)cc3)CC2)[nH]n1,7.0%,nt,nt,nt,nt,-6.3%,nt
Cc1ccc(S(=O)(=O)/N=C2/NC(=O)/C(=C\c3cc(Br)cc(Br)c3O)S2)cc1,50.1µM*,?,18.8%,-78.2*,?,15.8µM*,11.5*
O=C(N/N=C/c1ccc(-c2ccc(S(=O)(=O)Nc3ncccn3)cc2)o1)c1cc2ccccc2cc1O,2.8%,-21.2%,26.7µM*,-84.4*,?,?,?
Cc1ccc(C2=NOC(=O)/C2=C\C=C\c2ccccc2)cc1,-2.2%,-0.1%,1.68µM*,?,-2.1%,25.1µM*,?
SMILES,VDR inhibitor,Rango release inh,PLK1 PBD block,PI5P4Ka inh,Rango complex inh,GCN5L2 inh-1,GCN5L2 inh-2
CCN(C(=O)Cn1nc(Cc2cccnc2)c2ccccc2c1=O)c1cc(C)ccc1C,-1.7%,nt,nt,nt,nt,-8.1%,nt
Cc1cc(OCc2cc(C(=O)N(C)CCCN3CCOCC3)no2)cc(C)c1Cl,-11.4%,14.4%,?,1.5,2.7%,-3.9%,nt
COc1ccccc1C(=O)NNC(=O)c1cccc([N+](=O)[O-])c1,-0.9%,18.8%,-9.6%,-4.1,-3.6%,-8.7%,nt
N#Cc1c(-c2ccccc2)nc(SCc2cccc(Cl)c2)[nH]c1=O,-9.5%,11.5%,26.7µM*,-22.3,-2.5%,?,18.2*
COc1cccc(N2CCN(C(=O)C3CCN(S(=O)(=O)c4cn(C)cn4)CC3)CC2)c1,11.5%,nt,nt,nt,nt,23.5%,nt
O=C(Nc1ccc(O)c(-c2nc3ccccc3o2)c1)C1(c2ccc(Cl)cc2)CCCC1,-7.4%,-0.8%,-7.8%,1.4,-2.6%,?,14.5*
CCOc1cc(/C=C2\C(=O)N(c3nc(-c4ccc(Br)cc4)cs3)N=C2c2ccccc2)ccc1O,-15.2%,0.9%,?,-83.1*,-3.1%,?,5.13*
CC(=O)N1CCc2cc(Br)cc(S(=O)(=O)NCCc3ccc(Cl)cc3)c21,0.7%,nt,nt,nt,nt,-4.7%,nt
Cc1ccc(S(=O)(=O)N2[C@@H](c3ccccc3F)C(C(=O)O)=CC[C@H]2c2ccc(Cl)c(Cl)c2)cc1,-2.6%,-12.5%,?,-1.9,-1.6%,28.2µM*,?
O=C(O)C1=CC[C@@H](c2ccc(Cl)cc2)N(S(=O)(=O)c2ccc(Cl)cc2)[C@H]1c1ccc(Br)cc1,-28.4%,9.4%,26.7µM*,-28.3,-2.4%,25.1µM*,18.2*
CCc1ccccc1NC(=O)c1nnn(Cc2ccc(Cl)cc2)c1N,-23.1%,nt,nt,nt,nt,-4.5%,nt
CC(=O)NC(c1ccccc1)c1cc(Cl)c2cccnc2c1O (stereo not drawn),17.3%,-0.6%,-14.2%,-2.3,0.9%,1.7%,nt
CC(C)CCN1C(=O)c2ccc(C(=O)Nc3ccc(Br)cc3C(=O)O)cc2C1=O,79.4µM*,6.9%,?,?,3.5%,35.5µM*,20.4*
Cc1ccc(S(=O)(=O)c2cc(Nc3ccccc3)ccc2O)cc1,-10.1%,1.8%,-29.7%,-6.1,?,-4.1%,nt
N#Cc1cc2c(OCC(O)CN3CCN(C(c4ccccc4)c4ccccc4)CC3)cccc2[nH]1 (stereo not drawn),-0.9%,nt,nt,nt,nt,-8.4%,nt
C=CCn1c(SCC(=O)Nc2cc(Cl)ccc2C(=O)O)nc2sc(C)c(C)c2c1=O,-16.7%,14.1%,23.8µM*,0.5,-2.6%,31.6µM*,?
Cn1c(O)c(N=NC(=O)CNC(=O)c2ccccc2)c2ccccc21,1.0%,-1.6%,4.4%,2.8,-0.2%,1.5%,nt
